Records with an inconclusive call do not appear. The source made the active and inactive calls. Rule for the calls: active = hit-call score of the fitted dose curve at least 0.9, where 1 is the maximum; inconclusive = response in the unintended direction; inactive = score below 0.9.
Target: human Thyroid Receptor alpha (THRa1), THRA (gene 7067) (UniProt P10827)
Experiment: ATG_THRa1_TRANS: Attagene TRANS-FACTORIAL HepG2 Assay for human Thyroid Receptor alpha (THRa1) (AID 2283014)
Method in brief: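 HepG2 cells transiently transfected with multiplexed GAL4-UAS reporter units for exogenous chimeric THRa1-Gal4; reporter mRNA measured 24 h after dosing by RT-PCR, 6-FAM labelling, HpaI digestion and capillary electrophoresis. Gain-of-signal fitted versus DMSO baseline.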

Sequence of human Thyroid Receptor alpha (THRa1), THRA (gene 7067) (P10827 whole entry, looked up): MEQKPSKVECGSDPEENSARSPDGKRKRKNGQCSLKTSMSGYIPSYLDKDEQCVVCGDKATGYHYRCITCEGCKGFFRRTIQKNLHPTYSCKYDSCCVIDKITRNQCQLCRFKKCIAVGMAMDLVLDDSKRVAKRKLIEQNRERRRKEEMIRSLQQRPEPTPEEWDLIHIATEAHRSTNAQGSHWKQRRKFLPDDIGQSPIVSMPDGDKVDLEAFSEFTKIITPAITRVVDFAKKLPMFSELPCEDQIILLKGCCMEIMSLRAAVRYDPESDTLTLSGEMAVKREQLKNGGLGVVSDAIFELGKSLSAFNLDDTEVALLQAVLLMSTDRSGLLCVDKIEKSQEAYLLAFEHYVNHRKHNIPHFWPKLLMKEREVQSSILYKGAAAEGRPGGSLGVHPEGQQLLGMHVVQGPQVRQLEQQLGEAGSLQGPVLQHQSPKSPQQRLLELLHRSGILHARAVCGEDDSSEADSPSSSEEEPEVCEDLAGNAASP

Question: For `CC(O)C#CC(C)O` (stereo unspecified), which outcome is on record?
Answer: inactive

Question: `FC(F)(F)C(F)(F)C(F)(F)CC1CO1` (stereo unspecified) was tested. Which outcome did it give?
Answer: inactive

Question: With `NC(O)(C(F)(F)F)C(F)(F)F` as the molecule, how does the outcome read?
Answer: inactive

Question: For `O=C=NCc1cccc(CN=C=O)c1`, which outcome is on record?
Answer: inactive

Question: Which outcome does the source give for `Cc1cc(O)c(C(C)(C)C)cc1C(C)(C)C` here?
Answer: inactive

Question: How did the outcome turn out when `CCCCCCCCCCCCC[N+](C)(C)Cc1ccccc1` was run?
Answer: inactive

Question: `CCn1c2ccccc2c2ccccc21` was tested. Which outcome did it give?
Answer: inactive

Question: For `C=CC(=O)OCC(F)(F)C(F)(F)C(F)(F)COC(=O)C=C`, which outcome is on record?
Answer: inactive

Question: How did the outcome turn out when `Cc1ccc(S(=O)(=O)C(I)I)cc1` was run?
Answer: inactive

Question: Which outcome does the source give for `COC(F)(C(F)F)C(F)(F)F` (stereo unspecified) here?
Answer: inactive

Question: Which outcome does the source give for `CC(C)(C)C(=O)C1C(=O)c2ccccc2C1=O` here?
Answer: inactive

Question: How did the outcome turn out when `O=S(=O)(O)CCC(F)(F)C(F)(F)C(F)(F)C(F)(F)F` was run?
Answer: inactive

Question: `CCCCCCCC/C=C\CCCCCCCC(=O)N(C)CC(=O)O` was tested. Which outcome did it give?
Answer: inactive

Question: For `O=C(O)C(F)(F)C(F)(F)C(F)(F)C(=O)O`, which outcome is on record?
Answer: inactive

Question: `O=C=Nc1cccc2c(N=C=O)cccc12` was tested. Which outcome did it give?
Answer: inactive

Question: `Nc1cccnc1N` was tested. Which outcome did it give?
Answer: inactive

Question: For `Oc1ccc2c(c1)CCC2`, which outcome is on record?
Answer: inactive

Question: For `Cc1cnccn1`, which outcome is on record?
Answer: inactive

Question: `O=C1C=CC(=O)N1c1ccccc1` was tested. Which outcome did it give?
Answer: inactive

Question: `OCCCC(F)(F)C(F)(F)C(F)(F)C(F)(F)C(F)(F)C(F)(F)C(F)(F)C(F)(F)F` was tested. Which outcome did it give?
Answer: inactive

Question: How did the outcome turn out when `CCN(CC)c1ccc(C=O)cc1` was run?
Answer: inactive

— PubChem BioAssay (EPA / NIEHS)
